Measurements as given in PubChem BioAssay (NCI).
About 79,000 compounds went through this panel and 15% of them were active in at least one assay; those are over-represented in the sample as a whole. Values without a mark were called inactive. Activity calls are given as the source filed them. No stated cut-off is given here; in the data, active means growth inhibition above about 70%; inactive means the rest.

How the values were obtained:
[1] = NCI Yeast Anticancer Drug Screen. Data for the rad52 strain (AID 147);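 further: 0% = growth of vehicle-treated control cultures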; conditions: S. cerevisiae rad52 mutant growth inhibition, hits give high values
In short: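 Vehicle-treated cultures served as the reference for growth inhibition of compound-exposed yeast bearing a DNA repair mutation.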

[2] = NCI Yeast Anticancer Drug Screen. Data for the wt1 strain (AID 149);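 further: 0% = growth of vehicle-treated wt1 cultures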; conditions: S. cerevisiae wt1 strain (SPY 50644) growth inhibition, hits give high values
In short: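 Each compound is tested on wt1 yeast and the loss of growth versus vehicle gives the inhibition value.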

[3] = NCI Yeast Anticancer Drug Screen. Data for the rad50EPP+ strain (AID 151);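 further: 0% = growth of vehicle-treated control cultures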; conditions: S. cerevisiae rad50 mutant strain, hits give high values
In short: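 In this screen, rad50EPP+ yeast were exposed to compounds. Growth inhibition was scored against vehicle-treated controls.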

[4] = NCI Yeast Anticancer Drug Screen. Data for the mgt1 strain (AID 153); conditions: S. cerevisiae mgt1 mutant growth inhibition, hits give high values
In short: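 mgt1 strain exposed; growth vs vehicle control recorded as inhibition.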

[5] = NCI Yeast Anticancer Drug Screen. Data for the rad50 strain (AID 155);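 further: 0% = growth of vehicle-only cultures of the same strain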; conditions: S. cerevisiae rad50 strain growth inhibition, hits give high values
In short: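 Vehicle-treated cultures provide the reference for the growth inhibition reported for compound-exposed, repair-deficient yeast.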

[6] = NCI Yeast Anticancer Drug Screen. Data for the mec2-1 strain (AID 157); conditions: S. cerevisiae mec2-1 strain, hits give high values
In short: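 Vehicle-treated cultures served as reference for growth inhibition of compound-exposed mec2-1 yeast.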

[7] = NCI Yeast Anticancer Drug Screen. Data for the rad14 strain (AID 159);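 further: 0% = growth of vehicle-treated control cultures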; conditions: S. cerevisiae rad14 strain growth inhibition, hits give high values
In short: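 Inhibition of growth is reported for a repair-deficient yeast mutant following compound treatment, calculated relative to cultures that received vehicle.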

[8] = NCI Yeast Anticancer Drug Screen. Data for the sgs1 mgt1 strain (AID 161);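 further: 0% = growth of cultures given vehicle only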; conditions: S. cerevisiae sgs1 mgt1 strain, hits give high values
In short: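 Genetically altered yeast, compound exposure, growth inhibition relative to vehicle.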

[9] = NCI Yeast Anticancer Drug Screen. Data for the CLN2oe strain (AID 163);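 further: 0% = growth of vehicle-only control cultures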; conditions: S. cerevisiae CLN2oe strain, hits give high values
In short: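 Inhibition relative to vehicle-treated yeast is reported. Cells: strain with genetic alteration in cell-cycle control, grown with compound.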

[10] = NCI Yeast Anticancer Drug Screen. Data for the cln2 rad14 strain (AID 165);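 further: 0% = growth equal to vehicle treated cultures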; conditions: S. cerevisiae cln2 rad14 strain, hits give high values
In short: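 Each compound was tested on cln2 rad14 yeast. Inhibition of growth was calculated against vehicle-exposed controls.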

[11] = NCI Yeast Anticancer Drug Screen. Data for the bub3 strain (AID 167); conditions: S. cerevisiae bub3 mutant strain, hits give high values
In short: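 Mutant yeast screening strain plus compound; vehicle-treated cultures serve as the 0% inhibition reference.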

[12] = NCI Yeast Anticancer Drug Screen. Data for the wt2 strain (AID 169); conditions: S. cerevisiae wt2 strain growth inhibition, hits give high values
In short: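 Inhibition of yeast growth was determined after compound treatment, normalised to controls receiving only vehicle.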

[13] = NCI Yeast Anticancer Drug Screen. Data for the mlh1 strain (AID 171);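 further: 0% = growth of vehicle-treated control cultures of the same strain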; conditions: S. cerevisiae mlh1 strain growth inhibition, hits give high values
In short: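 Vehicle-normalised growth inhibition of a repair- or checkpoint-altered yeast strain following compound treatment.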

[14] = NCI Yeast Anticancer Drug Screen. Data for the sgs1 strain (AID 173);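 further: 0% = growth of vehicle-only control cultures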; conditions: S. cerevisiae sgs1 mutant, hits give high values
In short: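 Screen format: yeast with repair or checkpoint alterations, compound exposure, growth read relative to vehicle.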

[15] = NCI Yeast Anticancer Drug Screen. Data for the mlh1 rad18 strain (AID 175); conditions: S. cerevisiae mlh1 rad18 strain growth inhibition, hits give high values
In short: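 Vehicle-treated cultures served as the reference for growth inhibition in a yeast strain carrying DNA damage repair alterations exposed to each compound.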

[16] = NCI Yeast Anticancer Drug Screen. Data for the rad18 strain (AID 177); conditions: S. cerevisiae rad18 mutant growth inhibition, hits give high values
In short: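 Test articles were incubated with altered yeast defective in DNA damage repair. Results are given as inhibition of growth versus vehicle.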

[17] = at 5.0 µM (retest, dose inferred, filed as 0.5)
[18] = at 50.0 µM (retest, dose inferred, filed as 5.0)

SMILES: O=C(O)C1CCCCC1c1c2ccc(=O)c(O)c-2oc2c(O)c(O)ccc12 (stereo unspecified)
- growth inhibition ([1]; at 1.2 µM): -18%
- growth inhibition ([1]; at 3.7 µM): -26%
- growth inhibition ([1]; at 11.0 µM): -20%
- growth inhibition ([1]; at 33.0 µM): 24%
- growth inhibition ([1]; at 100.0 µM): 79% (active)
- growth inhibition ([2]; at 1.2 µM): -17%
- growth inhibition ([2]; at 3.7 µM): -11%
- growth inhibition ([2]; at 11.0 µM): -3%
- growth inhibition ([2]; at 33.0 µM): 32%
- growth inhibition ([2]; at 100.0 µM): 82% (active)
- growth inhibition ([3]; at 1.2 µM): -9%
- growth inhibition ([3]; at 3.7 µM): 0%
- growth inhibition ([3]; at 11.0 µM): -24%
- growth inhibition ([3]; at 33.0 µM): -39%
- growth inhibition ([3]; at 100.0 µM): -48%
- growth inhibition ([4]; at 1.2 µM): 11%
- growth inhibition ([4]; at 3.7 µM): 10%
- growth inhibition ([4]; at 11.0 µM): 15%
- growth inhibition ([4]; at 33.0 µM): 53%
- growth inhibition ([4]; at 100.0 µM): 86% (active)
- growth inhibition ([5]; at 1.2 µM): -12%
- growth inhibition ([5]; at 3.7 µM): -22%
- growth inhibition [5, 17]: 9%
- growth inhibition ([5]; at 11.0 µM): -16%
- growth inhibition ([5]; at 33.0 µM): 28%
- growth inhibition [5, 18]: 77% (active)
- growth inhibition ([5]; at 50.0 µM): 77.8% (active)
- growth inhibition ([5]; at 100.0 µM): 77% (active)
- growth inhibition ([6]; at 1.2 µM): -38%
- growth inhibition ([6]; at 3.7 µM): -32%
- growth inhibition [6, 17]: -7%
- growth inhibition ([6]; at 11.0 µM): -13%
- growth inhibition ([6]; at 33.0 µM): 46%
- growth inhibition [6, 18]: 80% (active)
- growth inhibition ([6]; at 50.0 µM): 82.1% (active)
- growth inhibition ([6]; at 100.0 µM): 85% (active)
- growth inhibition ([7]; at 1.2 µM): -17%
- growth inhibition ([7]; at 3.7 µM): -7%
- growth inhibition ([7]; at 11.0 µM): -9%
- growth inhibition ([7]; at 33.0 µM): 19%
- growth inhibition ([7]; at 100.0 µM): 84% (active)
- growth inhibition [8, 17]: 7%
- growth inhibition [8, 18]: 80% (active)
- growth inhibition ([8]; at 50.0 µM): 59.4%
- growth inhibition ([9]; at 1.2 µM): 15%
- growth inhibition ([9]; at 3.7 µM): 28%
- growth inhibition ([9]; at 11.0 µM): 23%
- growth inhibition ([9]; at 33.0 µM): 67%
- growth inhibition ([9]; at 100.0 µM): 86% (active)
- growth inhibition [10, 17]: -21%
- growth inhibition [10, 18]: 74% (active)
- growth inhibition ([10]; at 50.0 µM): 56.2%
- growth inhibition ([11]; at 1.2 µM): 0%
- growth inhibition ([11]; at 3.7 µM): 6%
- growth inhibition [11, 17]: -7%
- growth inhibition ([11]; at 11.0 µM): 12%
- growth inhibition ([11]; at 33.0 µM): 72% (active)
- growth inhibition [11, 18]: 80% (active)
- growth inhibition ([11]; at 50.0 µM): 87.2% (active)
- growth inhibition ([11]; at 100.0 µM): 86% (active)
- growth inhibition ([12]; at 1.2 µM): -32%
- growth inhibition ([12]; at 3.7 µM): -23%
- growth inhibition ([12]; at 11.0 µM): -25%
- growth inhibition ([12]; at 33.0 µM): 13%
- growth inhibition ([12]; at 100.0 µM): 73% (active)
- growth inhibition ([13]; at 1.2 µM): -30%
- growth inhibition ([13]; at 3.7 µM): -9%
- growth inhibition ([13]; at 11.0 µM): -33%
- growth inhibition ([13]; at 33.0 µM): 38%
- growth inhibition ([13]; at 100.0 µM): 74% (active)
- growth inhibition ([14]; at 1.2 µM): -11%
- growth inhibition ([14]; at 3.7 µM): -20%
- growth inhibition ([14]; at 11.0 µM): -16%
- growth inhibition ([14]; at 33.0 µM): 33%
- growth inhibition ([14]; at 100.0 µM): 74% (active)
- growth inhibition [15, 17]: -3%
- growth inhibition [15, 18]: 84% (active)
- growth inhibition ([15]; at 50.0 µM): 75.3% (active)
- growth inhibition ([16]; at 1.2 µM): -8%
- growth inhibition ([16]; at 3.7 µM): 5%
- growth inhibition ([16]; at 11.0 µM): 2%
- growth inhibition ([16]; at 33.0 µM): 20%
- growth inhibition ([16]; at 100.0 µM): 80% (active)

SMILES: CC(=O)Nc1ccc(SC(C)=O)cc1
- growth inhibition ([1]; at 1.2 µM): 0%
- growth inhibition ([1]; at 3.7 µM): -21%
- growth inhibition ([1]; at 11.0 µM): -2%
- growth inhibition ([1]; at 33.0 µM): 58%
- growth inhibition ([1]; at 100.0 µM): 86% (active)
- growth inhibition ([2]; at 1.2 µM): -36%
- growth inhibition ([2]; at 3.7 µM): -30%
- growth inhibition ([2]; at 11.0 µM): -18%
- growth inhibition ([2]; at 33.0 µM): 43%
- growth inhibition ([2]; at 100.0 µM): 85% (active)
- growth inhibition ([3]; at 1.2 µM): -29%
- growth inhibition ([3]; at 3.7 µM): -22%
- growth inhibition ([3]; at 11.0 µM): -6%
- growth inhibition ([3]; at 33.0 µM): -1%
- growth inhibition ([3]; at 100.0 µM): 29%
- growth inhibition ([4]; at 1.2 µM): -55%
- growth inhibition ([4]; at 3.7 µM): -45%
- growth inhibition ([4]; at 11.0 µM): -32%
- growth inhibition ([4]; at 33.0 µM): 44%
- growth inhibition ([4]; at 100.0 µM): 86% (active)
- growth inhibition ([5]; at 1.2 µM): -29%
- growth inhibition ([5]; at 3.7 µM): -4%
- growth inhibition [5, 17]: 80% (active)
- growth inhibition ([5]; at 11.0 µM): 7%
- growth inhibition ([5]; at 33.0 µM): 59%
- growth inhibition [5, 18]: 100% (active)
- growth inhibition ([5]; at 50.0 µM): 70.7% (active)
- growth inhibition ([5]; at 100.0 µM): 86% (active)
- growth inhibition ([6]; at 1.2 µM): -41%
- growth inhibition ([6]; at 3.7 µM): -45%
- growth inhibition [6, 17]: 72% (active)
- growth inhibition ([6]; at 11.0 µM): -9%
- growth inhibition ([6]; at 33.0 µM): 62%
- growth inhibition [6, 18]: 100% (active)
- growth inhibition ([6]; at 50.0 µM): 56.8%
- growth inhibition ([6]; at 100.0 µM): 86% (active)
- growth inhibition ([7]; at 1.2 µM): -27%
- growth inhibition ([7]; at 3.7 µM): -38%
- growth inhibition ([7]; at 11.0 µM): -5%
- growth inhibition ([7]; at 33.0 µM): 56%
- growth inhibition ([7]; at 100.0 µM): 88% (active)
- growth inhibition [8, 17]: -6%
- growth inhibition [8, 18]: 78% (active)
- growth inhibition ([8]; at 50.0 µM): 60.6%
- growth inhibition ([9]; at 1.2 µM): -5%
- growth inhibition ([9]; at 3.7 µM): -17%
- growth inhibition ([9]; at 11.0 µM): 12%
- growth inhibition ([9]; at 33.0 µM): 47%
- growth inhibition ([9]; at 100.0 µM): 85% (active)
- growth inhibition [10, 17]: 44%
- growth inhibition [10, 18]: 85% (active)
- growth inhibition ([10]; at 50.0 µM): 66.7%
- growth inhibition ([11]; at 1.2 µM): -25%
- growth inhibition ([11]; at 3.7 µM): -6%
- growth inhibition [11, 17]: 18%
- growth inhibition ([11]; at 11.0 µM): 0%
- growth inhibition ([11]; at 33.0 µM): 63%
- growth inhibition [11, 18]: 77% (active)
- growth inhibition ([11]; at 50.0 µM): 55.6%
- growth inhibition ([11]; at 100.0 µM): 87% (active)
- growth inhibition ([12]; at 1.2 µM): -22%
- growth inhibition ([12]; at 3.7 µM): -23%
- growth inhibition ([12]; at 11.0 µM): -10%
- growth inhibition ([12]; at 33.0 µM): 54%
- growth inhibition ([12]; at 100.0 µM): 88% (active)
- growth inhibition ([13]; at 1.2 µM): -25%
- growth inhibition ([13]; at 3.7 µM): -26%
- growth inhibition ([13]; at 11.0 µM): 6%
- growth inhibition ([13]; at 33.0 µM): 54%
- growth inhibition ([13]; at 100.0 µM): 86% (active)
- growth inhibition ([14]; at 1.2 µM): -30%
- growth inhibition ([14]; at 3.7 µM): -9%
- growth inhibition ([14]; at 11.0 µM): 10%
- growth inhibition ([14]; at 33.0 µM): 65%
- growth inhibition ([14]; at 100.0 µM): 88% (active)
- growth inhibition [15, 17]: 60%
- growth inhibition [15, 18]: 100% (active)
- growth inhibition ([15]; at 50.0 µM): 72.3% (active)
- growth inhibition ([16]; at 1.2 µM): -28%
- growth inhibition ([16]; at 3.7 µM): -10%
- growth inhibition ([16]; at 11.0 µM): -4%
- growth inhibition ([16]; at 33.0 µM): 52%
- growth inhibition ([16]; at 100.0 µM): 84% (active)
